Results reported in the supplement of paper PMC13380429.

Test system: Vero E6 infected with SARS-CoV-2
Test: inhibition of SARS-CoV-2 cytopathic effect; higher = more antiviral protection, active = above 15
Conditions: 48 h

Measured: inhibition of SARS-CoV-2 cytopathic effect

CCOC(=O)CCNc1cc(N2CCc3ccccc3CC2)nc(-c2ccccn2)n1
inactive: 1 nM -5.53% | 8.33 nM 0.27% | 100 nM 1.52% | 833.33 nM 1.83% | 10000 nM -0.53%

CNCC(O)c1ccc(OC(=O)C(C)(C)C)c(OC(=O)C(C)(C)C)c1 (stereo not given) [dipivefrine]
inactive: 1 nM 0.87% | 8.33 nM 3.76% | 100 nM 1.77% | 833.33 nM 1.42% | 10000 nM 0.56%

CC(=O)O[C@]1(C(C)=O)CC[C@H]2[C@@H]3CCC4=CC(=O)CCC4=C3[C@@H](c3ccc(N(C)C)cc3)C[C@@]21C [Ulipristal acetate]
inactive: 1 nM 4.79% | 8.33 nM 2.62% | 100 nM 1.8% | 833.33 nM 7.36% | 10000 nM 12.9%

CC(C)C(=O)Nc1ccc([N+](=O)[O-])c(C(F)(F)F)c1 [flutamide]
inactive: 1 nM -1.61% | 8.33 nM -1.6% | 100 nM -3.44% | 833.33 nM -2.92% | 10000 nM -5.12%

COC(=O)c1ccc(N2CCN(C)CC2)c(NC(=O)c2cccc(OC)c2)c1
inactive: 1 nM 6.88% | 8.33 nM 6.06% | 100 nM -2.23% | 833.33 nM -3.85% | 10000 nM 1.03%

CCOC(=O)N[C@@H]1CC[C@@H]2[C@@H](C1)C[C@H]1C(=O)O[C@H](C)[C@H]1[C@H]2/C=C/c1ccc(-c2cccc(F)c2)cn1 [vorapaxar]
inactive: 1 nM -1.52% | 8.33 nM -0.15% | 100 nM -0.3% | 833.33 nM -0.44% | 10000 nM 0.22%
